Source: PubChem BioAssay (NCI)
This is part of a sample that, as a whole, favours compounds with a hit. Of some 83,000 tested, about 20% had one in any assay.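 Single-dose data. Exposure time 48 hours. Values below 10 considered active.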 A number with no mark means an inactive call. Active and inactive are the calls of the source.

Columns and labels:
Experiment in all cases: NCI-60 one-dose screen, 48 h (100 = growth as untreated, 0 = no growth, -100 = all killed)
NCI-H322M lung = conditions: 10 µM unless noted
HOP-92 NSCLC = conditions: 10 µM unless noted
NCI-H522 lung = conditions: 10 µM unless noted
A549/ATCC NSCLC = conditions: 10 µM unless noted
COLO 205 colon = conditions: 10 µM
HT29 colon = conditions: 10 µM unless noted
SNB-19 CNS = conditions: 10 µM unless noted
PC-3 prostate = conditions: 10 µM unless noted
TK-10 renal = conditions: 10 µM unless noted
CAKI-1 renal = conditions: 10 µM unless noted
A498 renal = conditions: 10 µM unless noted
OVCAR-4 ovarian = conditions: 10 µM unless noted
HS 578T breast = conditions: 10 µM unless noted
HOP-62 NSCLC = conditions: 10 µM unless noted
EKVX NSCLC = conditions: 10 µM unless noted
CCRF-CEM leukemia = conditions: 10 µM unless noted
OVCAR-8 ovarian = conditions: 10 µM unless noted
SK-OV-3 ovarian = conditions: 10 µM unless noted
NCI-H226 lung = conditions: 10 µM unless noted

Structure (SMILES)	growth (NCI-H322M lung)	growth (HOP-92 NSCLC) [%]	growth (NCI-H522 lung)	growth (A549/ATCC NSCLC)	growth (COLO 205 colon) [%]	growth (HT29 colon)	growth (SNB-19 CNS)	growth (PC-3 prostate)	growth (TK-10 renal)	growth (CAKI-1 renal)	growth (A498 renal)	growth (OVCAR-4 ovarian)	growth (HS 578T breast)	growth (HOP-62 NSCLC)	growth (EKVX NSCLC)	growth (CCRF-CEM leukemia)	growth (OVCAR-8 ovarian)	growth (SK-OV-3 ovarian)	growth (NCI-H226 lung) [%]
COC[CH2][Hg][C]#[C][Hg][CH2]COC	116%	111	96.9%	99.1%	100	100%	108%	94.7%	119%	94.8%	103%	61.2%	85.3%						
COc1cccc2c1C(=O)c1c(O)c3c(c(O)c1C2=O)CC(O)(/C(C)=N/NC(=O)CCC(=O)N/N=C(\C)C1(O)Cc2c(O)c4c(c(O)c2C(OC2CC(N)C(O)C(C)O2)C1)C(=O)c1c(OC)cccc1C4=O)CC3OC1CC(N)C(O)C(C)O1 (stereo not drawn)	-31.6% [5 µM] (active)		-47% [5 µM] (active)	-30% [5 µM] (active)		-79% [5 µM] (active)	-20.9% [5 µM] (active)	-19.3% [5 µM] (active)		-44.3% [5 µM] (active)	-69.1% [5 µM] (active)	-13.5% [5 µM] (active)	-11.5% [5 µM] (active)	-31.3% [5 µM] (active)	-19.4% [5 µM] (active)	-25.2% [5 µM] (active)	13.1% [5 µM]	-31.4% [5 µM] (active)	
CCOC(=O)C1(c2ccccc2)CCN(CC(=O)c2ccc(NC(C)=O)cc2)CC1		66.5		95%	103	103%		86.8%	96.4%	95.4%	94.5%	122%	113%	99.9%	102%	99.3%	110%	101%	107
n1nc(-c2nonc2-c2nn[nH]n2)n[nH]1		104	101%	95.2%	117	107%	105%	102%	110%	98.8%	81.9%	102%		112%	96.3%		109%	115%	
CCC(CC)(c1ccccc1)C(OC(N)=O)c1ccccc1 (stereo not drawn)	85%		78.6%	76%	86.7	87.7%		72.3%		60.7%	79.2%	83.7%	88.2%			88.9%	92.5%		
CC[C@]12C=CCN3CC[C@@]4(c5ccc(OC)cc5N(C)[C@H]4[C@@](O)(C(=O)OC)[C@@H]1OC(=O)CCCN1CCN(CCCC(=O)O[C@@H]4[C@]5(CC)C=CCN6CC[C@@]7(c8ccc(OC)cc8N(C)[C@H]7[C@@]4(O)C(=O)OC)[C@@H]65)CC1)[C@@H]32	-88.5% (active)		-79.9% (active)			-81.3% (active)	-93.9% (active)		-87.9% (active)	-97% (active)		-47.4% (active)	-61.7% (active)	-82.5% (active)	-88.4% (active)	-56.7% (active)	-71.1% (active)	-88.7% (active)	
N#[N+]c1nc2nc(N)[nH]c(=O)c2[nH]1		93.2	94.8%	89.8%	103	104%	99.8%	96.8%	90%		107%		92.9%	92.5%	100%	95.1%		94.2%	
C/C(=N/OC(=O)N(C)C)c1ccc(Cl)cc1Cl			83.6%	97.3%	110	105%		118%	88.5%	96.6%	90.9%	113%	107%	98.2%		94.1%	106%	94.6%	104
